According to PubChem BioAssay AID624491 (Broad Institute, 2012):
Among all 1,800 compounds or so, about 1,400 (78%) were called active. Inconclusive results (about 2%) are left out.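 How the source made its calls: active means fitted curve crossing a set activation limit at or below the highest valid dose tested; inconclusive means flat fit at 30 to 70% activation, or poor fit; inactive means the rest, including signal decreases.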 So high a share suggests a set chosen from earlier hits. Not all results are given here. Measured potencies and affinities stand elsewhere.

Assay: N-linked glycosylation inhibitors, luciferase reporter, dose response, D54 ERlucT cells, luminescence, cherry-picks (AID 624491);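 further: signal gain reflects blocked N-linked glycosylation of a luciferase reporter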
Conditions: 24 h, 100% = twice neutral-control luminescence; series mostly up to 19.5 µM

**Q.** With `CN(C)Cc1c(O)ccc2c1O/C(=C\C=C\c1ccccc1)C2=O` as the compound, how does the activation (NLG inhibition) read?
**A.** The activation (NLG inhibition) was “inactive”.

**Q.** Which activation (NLG inhibition) does the source give for `COc1ccc(OC)c(NS(=O)(=O)c2ccc(N3CCCC3=O)cc2)c1` here?
**A.** Its activation (NLG inhibition) is “inactive”.

**Q.** Which activation (NLG inhibition) does the source give for `COc1ccc(Cl)cc1/C=C/c1ccc2cccc(O)c2n1` here?
**A.** The activation (NLG inhibition) was “inactive”.

**Q.** For `O=C(CC(O)c1ccncc1)c1ccccc1O` (centres undefined), which activation (NLG inhibition) is on record?
**A.** The activation (NLG inhibition) was “inactive”.

**Q.** With `CCOC(=O)c1[nH]c2ccc(F)cc2c1NC(=O)C(C)N1CCc2cc(OC)c(OC)cc2C1` (centres undefined) as the compound, how does the activation (NLG inhibition) read?
**A.** The activation (NLG inhibition) was “inactive”.

**Q.** For `C#CC(=O)CC1(CN(Cc2ccccc2)C(=O)OC(C)(C)C)CCCCC1`, which activation (NLG inhibition) is on record?
**A.** The activation (NLG inhibition) was “inactive”.

**Q.** Which activation (NLG inhibition) does the source give for `CCN(CC(=O)Nc1ccccc1OC)CC(=O)Nc1ccccc1-c1ccccc1` here?
**A.** The activation (NLG inhibition) was “inactive”.

**Q.** Which activation (NLG inhibition) does the source give for `COC(=O)c1cc(=O)n(Cc2ccc3c(c2)OCO3)c(=Nc2ccc(F)c(Cl)c2)s1` here?
**A.** Its activation (NLG inhibition) is “inactive”.

**Q.** For `CC1=C([N+](=O)[O-])C(c2ccccc2)C2=C(N1)c1ccccc1C2=O` (centres undefined), which activation (NLG inhibition) is on record?
**A.** The activation (NLG inhibition) was “inactive”.

**Q.** With `COc1cc2cc(/C=C/C(=O)c3ccco3)c(Cl)nc2cc1OC` as the compound, how does the activation (NLG inhibition) read?
**A.** Its activation (NLG inhibition) is “inactive”.

**Q.** With `COc1ccc([N+](=O)[O-])cc1NC(=O)CCN1CCN(CCO)CC1` as the compound, how does the activation (NLG inhibition) read?
**A.** Its activation (NLG inhibition) is “inactive”.

**Q.** Which activation (NLG inhibition) does the source give for `NC(=O)CC(NC(=O)c1ccc(Br)cc1)c1ccc(N2CCCCCCC2)c([N+](=O)[O-])c1` (centres undefined) here?
**A.** The activation (NLG inhibition) was “inactive”.

**Q.** With `NC(=O)CC(NC(=O)Cc1ccc(Cl)cc1)c1ccc(NC2CC3CCC2C3)c([N+](=O)[O-])c1` (centres undefined) as the compound, how does the activation (NLG inhibition) read?
**A.** The activation (NLG inhibition) was “inactive”.

**Q.** Which activation (NLG inhibition) does the source give for `NC(=O)CC(NC(=O)Cc1ccc(Br)cc1)c1ccc(NC2CCCC2)c([N+](=O)[O-])c1` (centres undefined) here?
**A.** The activation (NLG inhibition) was “inactive”.

**Q.** Which activation (NLG inhibition) does the source give for `CC(C)Nc1ccc(C(CC(N)=O)NC(=O)Cc2ccc(Br)cc2)cc1[N+](=O)[O-]` (centres undefined) here?
**A.** Its activation (NLG inhibition) is “inactive”.

**Q.** Which activation (NLG inhibition) does the source give for `NC(=O)CC(NC(=O)Cc1ccc(Br)cc1)c1ccc(NCc2cc(F)ccc2F)c([N+](=O)[O-])c1` (centres undefined) here?
**A.** The activation (NLG inhibition) was “inactive”.

**Q.** With `CCCOc1ccc(F)cc1-c1cc(C(=O)Nc2ccc(C(C)C)cc2)[nH]n1` as the compound, how does the activation (NLG inhibition) read?
**A.** Its activation (NLG inhibition) is “inactive”.

**Q.** With `Oc1c(Br)cc(Br)cc1CNc1cccc2cccnc12` as the compound, how does the activation (NLG inhibition) read?
**A.** Its activation (NLG inhibition) is “inactive”.

**Q.** Which activation (NLG inhibition) does the source give for `Nc1c(C(=O)Nc2ccc(S(=O)(=O)N3CCCC3)cc2)sc2nc3cc4c(cc3cc12)CCC4` here?
**A.** Its activation (NLG inhibition) is “inactive”.

**Q.** Which activation (NLG inhibition) does the source give for `c1ccc2c(-c3nc4ccccc4[nH]3)cccc2c1` here?
**A.** Its activation (NLG inhibition) is “inactive”.

**Q.** For `COc1cccc(C(=O)Nc2ccc3c(c2)C(=O)c2ccccc2C3=O)c1`, which activation (NLG inhibition) is on record?
**A.** The activation (NLG inhibition) was “inactive”.

**Q.** Which activation (NLG inhibition) does the source give for `CCc1nn(C(C)C(=O)N2CCN(c3ccc(OC)cc3)CC2)c(=O)c2cc3occc3n12` (centres undefined) here?
**A.** The activation (NLG inhibition) was “inactive”.

**Q.** For `O=C(Nc1ccccc1-c1ccccc1)C1CCCC1`, which activation (NLG inhibition) is on record?
**A.** The activation (NLG inhibition) was “inactive”.

**Q.** For `CC#CC#Cc1cccc(=O)o1`, which activation (NLG inhibition) is on record?
**A.** The activation (NLG inhibition) was “inactive”.

**Q.** For `O=C(/C=C/c1ccccc1)c1ccc2c3c(cccc13)CC2`, which activation (NLG inhibition) is on record?
**A.** Its activation (NLG inhibition) is “inactive”.

**Q.** Which activation (NLG inhibition) does the source give for `Cc1cc(NC(=O)/C=C/C(=O)N(CC(=O)NC2CCCC2)c2ccc(F)cc2)no1` here?
**A.** Its activation (NLG inhibition) is “inactive”.

**Q.** For `Cc1cc(NC(=O)CSc2nc3ccccc3c(=O)n2C2CCCC2)no1`, which activation (NLG inhibition) is on record?
**A.** The activation (NLG inhibition) was “inactive”.

**Q.** For `Nc1nc(Nc2ccccc2)sc1C(=O)c1ccccc1`, which activation (NLG inhibition) is on record?
**A.** The activation (NLG inhibition) was “inactive”.

**Q.** For `COc1ccccc1N1CCN(C(=O)c2ccc(Cl)c(S(=O)(=O)NCc3ccco3)c2)CC1`, which activation (NLG inhibition) is on record?
**A.** The activation (NLG inhibition) was “inactive”.

**Q.** Which activation (NLG inhibition) does the source give for `COc1cc2ccccc2cc1C(=O)N1CCc2ccccc21` here?
**A.** The activation (NLG inhibition) was “inactive”.

**Q.** With `CCOc1ccc(S(=O)(=O)Nc2cc(OC)ccc2OC)cc1` as the compound, how does the activation (NLG inhibition) read?
**A.** Its activation (NLG inhibition) is “inactive”.

**Q.** Which activation (NLG inhibition) does the source give for `COc1cc(-c2nc3cnccn3c2Nc2ccc(C)cc2)ccc1O` here?
**A.** Its activation (NLG inhibition) is “inactive”.

**Q.** With `COCCCNC(=O)c1cccc2c(-c3ccc(O)c(OC)c3)coc12` as the compound, how does the activation (NLG inhibition) read?
**A.** Its activation (NLG inhibition) is “inactive”.

**Q.** For `COc1cc(OC)cc(C(=O)NNC(=O)c2ccc3ccccc3n2)c1`, which activation (NLG inhibition) is on record?
**A.** Its activation (NLG inhibition) is “inactive”.

**Q.** Which activation (NLG inhibition) does the source give for `CC(C)[n+]1ccn(C2=C([O-])c3ccccc3C(=O)/C2=N\S(=O)(=O)c2ccccc2)c1` here?
**A.** Its activation (NLG inhibition) is “inactive”.

**Q.** For `O=C(CNC(=O)N1CC(=O)Nc2ccccc21)NCCCc1ccccc1`, which activation (NLG inhibition) is on record?
**A.** The activation (NLG inhibition) was “inactive”.

**Q.** With `CC(C)c1ccc(NC(=O)[C@@H](NC(=O)N2CC(=O)Nc3ccccc32)C(C)C)cc1` as the compound, how does the activation (NLG inhibition) read?
**A.** Its activation (NLG inhibition) is “inactive”.

**Q.** With `CCC(C)[C@H](NC(=O)N1CC(=O)Nc2ccccc21)C(=O)Nc1ccccc1C` (some centres undefined) as the compound, how does the activation (NLG inhibition) read?
**A.** Its activation (NLG inhibition) is “inactive”.

**Q.** With `O=C(Nc1cccc(-c2nc3ncccc3o2)c1)c1sc2ccccc2c1Cl` as the compound, how does the activation (NLG inhibition) read?
**A.** Its activation (NLG inhibition) is “inactive”.

**Q.** With `O=C(Nc1cccc2ncccc12)c1ccc([N+](=O)[O-])o1` as the compound, how does the activation (NLG inhibition) read?
**A.** Its activation (NLG inhibition) is “inactive”.

**Q.** For `C(=N\Nc1nc2ccccc2[nH]1)/c1ccc2ncccc2c1`, which activation (NLG inhibition) is on record?
**A.** Its activation (NLG inhibition) is “inactive”.

**Q.** Which activation (NLG inhibition) does the source give for `COc1ccc(/C=C/C(=O)c2ccccc2)cc1COc1ccccc1F` here?
**A.** Its activation (NLG inhibition) is “inactive”.

**Q.** With `CC1(C(=O)NCC2CC2)Cc2c(-c3cccc(C(F)(F)F)c3)ccnc2O1` (centres undefined) as the compound, how does the activation (NLG inhibition) read?
**A.** The activation (NLG inhibition) was “inactive”.

**Q.** For `CC(=O)Nc1cccc(-c2ccnc3c2CC(C)(C(=O)NCc2cccc(Cl)c2)O3)c1` (centres undefined), which activation (NLG inhibition) is on record?
**A.** Its activation (NLG inhibition) is “inactive”.

**Q.** For `CC1(C(=O)NCC2CCOCC2)Cc2c(-c3cccc(C(F)(F)F)c3)ccnc2O1` (centres undefined), which activation (NLG inhibition) is on record?
**A.** Its activation (NLG inhibition) is “inactive”.

**Q.** With `Cc1nc(C)c(C(=O)N/N=C/c2c[nH]c3ccccc23)s1` as the compound, how does the activation (NLG inhibition) read?
**A.** Its activation (NLG inhibition) is “inactive”.

**Q.** For `CCOc1ccc(C(C)=O)cc1COc1cccnc1[N+](=O)[O-]`, which activation (NLG inhibition) is on record?
**A.** The activation (NLG inhibition) was “inactive”.

**Q.** Which activation (NLG inhibition) does the source give for `O=C(Oc1c(Cl)cc(Cl)c2cccnc12)c1ccco1` here?
**A.** Its activation (NLG inhibition) is “inactive”.

**Q.** Which activation (NLG inhibition) does the source give for `COc1ccccc1NC(=O)c1ccc(-c2ccc(Br)cc2)o1` here?
**A.** Its activation (NLG inhibition) is “inactive”.

**Q.** With `Cc1ccc(OCCNC(=O)c2cccc(S(=O)(=O)NCc3ccccc3)c2)cc1` as the compound, how does the activation (NLG inhibition) read?
**A.** Its activation (NLG inhibition) is “inactive”.

**Q.** Which activation (NLG inhibition) does the source give for `CCCCn1c(SCC(=O)Nc2cc(C(F)(F)F)cc(C(F)(F)F)c2)nnc1C(CC)N(C)C` (centres undefined) here?
**A.** The activation (NLG inhibition) was “inactive”.

**Q.** Which activation (NLG inhibition) does the source give for `COc1ccc(Oc2ccc(/C=C/C(=O)c3cccc(OC)c3)cc2[N+](=O)[O-])cc1` here?
**A.** Its activation (NLG inhibition) is “inactive”.

**Q.** For `Cc1cnc2cc(Cl)c(Cl)cc2n1`, which activation (NLG inhibition) is on record?
**A.** Its activation (NLG inhibition) is “inactive”.

**Q.** Which activation (NLG inhibition) does the source give for `CCOC(=O)C1=C(C)N=C2SC=C(C)N2C1c1ccc(OC)cc1` (centres undefined) here?
**A.** Its activation (NLG inhibition) is “inactive”.

**Q.** With `COc1ccc(CCNC(=O)c2cc(-c3ccco3)on2)cc1OC` as the compound, how does the activation (NLG inhibition) read?
**A.** Its activation (NLG inhibition) is “inactive”.

**Q.** Which activation (NLG inhibition) does the source give for `O=C(C=Cc1cccnc1)c1ccccc1` here?
**A.** The activation (NLG inhibition) was “inactive”.

**Q.** Which activation (NLG inhibition) does the source give for `O=C(/C=C/c1ccccc1Cl)c1ccc(O)cc1` here?
**A.** The activation (NLG inhibition) was “inactive”.

**Q.** With `O=C(/C=C/c1cccnc1)c1ccc(F)c(F)c1` as the compound, how does the activation (NLG inhibition) read?
**A.** Its activation (NLG inhibition) is “inactive”.

**Q.** For `CCOC(=O)c1[nH]c(C)c(C(=O)c2ccc(C)cc2)c1C`, which activation (NLG inhibition) is on record?
**A.** The activation (NLG inhibition) was “inactive”.
